# Bioassay records from PubChem BioAssay.
# In the library only some 2.3% were active in any assay of this set; here they are far more common.
# Pf Dd2 growth: inhibitors of Plasmodium falciparum Dd2 growth. activity change, % at 10 µM. hit rate 2.3% among 94,000. AID 1159554. P. falciparum Dd2 growth, SYBR Green, 72 h; stronger effect = lower value; in the data active means activity change below about -80%; inconclusive means no clear call, values can overlap the other calls
# C diff HTS: C. difficile growth inhibition; hit rate 0.25% among 86,000; Clostridium difficile clinical isolate growth, OD600, 24 h; stronger effect = lower value; growth activity, negative = inhibition, % at 16 µg/mL (by protocol);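 active means mean growth activity at or below -80% and every replicate also at or below -80%; inconclusive means mean at or below -80% but some replicate above -80%; inactive means mean growth activity above -80%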;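 further: 0% = DMSO wells and -100% = levofloxacin 16 µg/mL wells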
# The depositor's hits bear a star; ? = inconclusive; . = no result given; ! = not confirmed by another sample.
SMILES,Pf Dd2 growth,C diff HTS
COc1ccc(CN(C)C[C@@H]2OCCCC[C@H](C)Oc3ccc(NS(=O)(=O)c4cccs4)cc3C(=O)N([C@@H](C)CO)C[C@H]2C)cc1,-59,2
COCC(=O)N1[C@@H]2c3cccc(=O)n3C[C@@H]2[C@@H](CO)[C@@H]1C(=O)NCc1ccccc1,.,0
O=C(NCCc1ccncc1)[C@@H]1[C@@H](CO)[C@@H]2Cn3c(ccc(-c4ccc(F)cc4)c3=O)[C@H]1N2,.,1
N#C[C@@H]1[C@@H](c2ccccc2-c2ccc(F)cc2)[C@H](CO)N1C(=O)NC1CCCC1,-49,4
C[C@@H]1CN([C@H](C)CO)S(=O)(=O)c2ccc(C#Cc3ccccc3F)cc2O[C@H]1CN(C)C(=O)c1ccc2c(c1)OCO2,-81*!,-4
O=C(C1CC1)N1C[C@@H]2N[C@H](C1)C2c1ccc(-c2ccccc2F)cc1 (stereo partly drawn),-87*!,1
O=C(C[C@H]1CC[C@H]2[C@@H](COC[C@H](O)CN2C(=O)Nc2ccc(Cl)c(Cl)c2)O1)NCc1ccc(F)cc1,-34,-94*
C[C@H]1CCCCO[C@H](CN(C)C(=O)Nc2ccc(C(F)(F)F)cc2)[C@@H](C)CN([C@@H](C)CO)C(=O)c2cc(NC(=O)NC3CCCCC3)ccc2O1,-87*,-4
COc1ccc2c3c(n(C)c2c1)[C@H](CO)N(C(=O)Nc1ccc(F)cc1)CC31CCN(Cc2ccccn2)CC1,-89*,-4
C[C@@H]1CN([C@H](C)CO)C(=O)c2cc(NC(=O)Nc3ccc(C(F)(F)F)cc3)ccc2O[C@@H](C)CCCCO[C@H]1CN(C)Cc1ccccc1,-87*,42
C[C@@H](NC(=O)[C@H]1N[C@H]2c3ccc(-c4cncnc4)c(=O)n3C[C@H]2[C@@H]1CO)c1ccccc1,7,4
O=C(Cc1ccccn1)NCC[C@@H]1CC[C@H](NC(=O)c2ccccc2F)[C@@H](CO)O1,24,.
C[C@H](CO)N1C[C@H](C)[C@@H](CN(C)C(=O)Nc2ccc(F)cc2)Oc2c(NC(=O)CCCCCC(=O)Nc3ccccc3N)cccc2C1=O,-63,-6
CN(C)C(=O)c1cccc(-c2ccc3c(c2)[C@H]2[C@H](CCN2C(=O)C2CCCCC2)[C@@H](CO)N3)c1,-9,0
C[C@@H]1CN([C@@H](C)CO)C(=O)c2cc(NC(=O)Nc3ccccc3)ccc2O[C@@H](C)CCCCO[C@@H]1CN(C)C(=O)Nc1cccc2ccccc12,-84*,4
C[C@H](CO)N1C[C@H](C)[C@@H](CN(C)C(=O)c2cccc(F)c2)Oc2ncc(/C=C/c3ccccc3)cc2C1=O,?,0
COCC#Cc1ccc2c(c1)O[C@H](CN(C)C)[C@@H](C)CN([C@@H](C)CO)S2(=O)=O,14,0
C[C@@H]1CN([C@@H](C)CO)C(=O)c2cc(C3=CCCC3)cnc2O[C@@H]1CN(C)C(=O)C1CCOCC1,28,1
OC[C@H]1CC[C@@H]2O[C@H](CCc3ccc(-c4ccc(F)cc4)cc3)[C@H](n3cc(C4CC4)nn3)C[C@@H]2O1,-82*,3
CCCNC(=O)N1C[C@H]2[C@@H](c3ccccc31)[C@H](CO)N2Cc1cc(F)ccc1F,21,-2
C[C@H](CO)N1C[C@H](C)[C@@H](CN(C)C)Oc2c(NC(=O)Nc3ccc(C(F)(F)F)cc3)cccc2C1=O,7,6
C[C@@H]1CN([C@@H](C)CO)C(=O)c2cc(NC(=O)C3CC3)ccc2O[C@H]1CN(C)C(=O)NC1CCCCC1,0,2
N#Cc1ccc(-c2ccc(C3[C@@H]4CN(C(=O)C5CCCC5)C[C@H]3N4)cc2)cc1 (stereo partly drawn),-81*,2
COc1ccc(CN(C)C[C@@H]2OCCCC[C@H](C)Oc3ccc(NC(=O)Nc4ccc(C(F)(F)F)cc4)cc3C(=O)N([C@H](C)CO)C[C@H]2C)cc1,-43,-96*
C[C@@H]1CN([C@H](C)CO)C(=O)c2c(c3ccccc3n2C)-c2ccccc2CO[C@@H]1CN(C)S(=O)(=O)c1ccc(Cl)cc1,-81*,.
SMILES,Pf Dd2 growth,C diff HTS
COc1ccc(NC(=O)Nc2ccc3c(c2)C(=O)N([C@@H](C)CO)C[C@H](C)[C@H](CN(C)S(=O)(=O)c2ccc(OC)cc2)OCCCC[C@@H](C)O3)cc1,-88*,4
COc1ccc(S(=O)(=O)N(C)C[C@@H]2OCCCC[C@@H](C)Oc3ccc(N(C)C)cc3C(=O)N([C@@H](C)CO)C[C@H]2C)cc1,-36,-1
C[C@H]1CN([C@@H](C)CO)S(=O)(=O)c2ccc(/C=C/c3ccccc3)cc2O[C@H]1CN(C)C(=O)c1ccc2c(c1)OCO2,-72,11
C[C@@H]1CN([C@H](C)CO)C(=O)c2cc(NS(C)(=O)=O)ccc2O[C@@H](C)CCCCO[C@H]1CN(C)C(=O)Nc1ccc2c(c1)OCO2,-17,0
CCCNC(=O)[C@H]1[C@H](CO)[C@H]2Cn3c(ccc(-c4ccc(F)cc4)c3=O)[C@@H]1N2Cc1ccccc1F,3,2
C[C@@H]1CN([C@H](C)CO)C(=O)c2cc(Br)cnc2O[C@@H]1CN(C)CC1CCCC1,13,.
COCC(=O)N1CC2(C1)CN(Cc1ccccc1Cl)[C@@H](CO)c1[nH]c3cc(OC)ccc3c12,-37,-1
C[C@@H]1CCCCO[C@H](CN(C)C(=O)Nc2ccc(C(F)(F)F)cc2)[C@@H](C)CN([C@H](C)CO)C(=O)c2cc(NC(=O)NC3CCCCC3)ccc2O1,-78,-7
COc1ccc(C#Cc2ccc([C@H]3[C@@H](CO)N4CCCCN(Cc5ccncc5)C[C@@H]34)cc2)cc1,-53,-4
C[C@@H]1CCCCO[C@@H](CN(C)S(C)(=O)=O)[C@@H](C)CN([C@H](C)CO)C(=O)c2cc(NS(=O)(=O)c3cccs3)ccc2O1,37,2
O=C(C[C@@H]1CC[C@@H]2[C@H](COC[C@@H](O)CN2C(=O)Nc2ccc(Cl)c(Cl)c2)O1)NC1CCC1,.,-98*
CC(=O)N[C@@H]1CC[C@@H](CCNC(=O)Nc2ccc(C(F)(F)F)cc2)O[C@H]1CO,7,-35
Cc1noc(C)c1NC(=O)Nc1cccc2c1O[C@@H](CN(C)S(=O)(=O)c1ccc(F)cc1)[C@@H](C)CN([C@H](C)CO)C2=O,2,1
O=C(c1ccc2c(c1)OCO2)N1CC[C@@H]2[C@@H](CO)Nc3ccc(-c4ccccc4)cc3[C@@H]21,-61,-19
C[C@@H](NC(=O)[C@H]1[C@H](CO)[C@H]2Cn3c(ccc(C4=CCCCC4)c3=O)[C@@H]1N2)c1ccccc1,9,-5
C[C@@H]1CN([C@H](C)CO)C(=O)c2cc(NC(=O)Nc3ccc(F)cc3)ccc2O[C@@H](C)CCCCO[C@H]1CN(C)S(=O)(=O)c1ccc(Cl)cc1,-73,-7
O=C(C[C@@H]1CC[C@@H]2[C@H](COC[C@@H](O)CN2C(=O)Nc2ccc(F)cc2)O1)NC1Cc2ccccc2C1,-9,.
